Vif inh: HIV Vif self-association inhibitors, primary screen, imaging, HEK293T, single point; HEK293T cells, Vif self-association by quenched fluorescence, 24 h; inhibition, % at 7.49 µM; actives 0.35% (n = 340,000); AID 602346, 2012; in the data active means inhibition above about 50%, passing the limit was not always enough; inconclusive means no clear call, values can overlap the other calls; inactive means below about 31%
PvdQ inh: P. aeruginosa PvdQ acylase inhibitors, primary screen, biochemical, fluorescence, plate reader and imaging, single point | purified PvdQ acylase | inhibition, % at 10 µM | actives 0.063% (n = 340,000); in the data active means inhibition above about 30%, passing the limit was not always enough; inconclusive means no clear call, values can overlap the other calls;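 further: 0% = vehicle neutral wells and 100% = reference inhibitor wells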
ERp5 inh: inhibitors of ERp5-driven insulin aggregation, primary screen, biochemical, turbidity, absorbance 650 nm, single point | Protein disulfide-isomerase A6 (Homo sapiens), Q15084 | 90 min | inhibition, % at 9.99 µM | actives 0.05% (n = 350,000) | AID 651711, 2012;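 active means mean replicate inhibition above about 25%, with every replicate also reaching it, limit read from the data, passing the limit was not always enough; inconclusive means only one of those two criteria met; inactive means neither criterion met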
Target sequence (Q15084 whole entry, looked up): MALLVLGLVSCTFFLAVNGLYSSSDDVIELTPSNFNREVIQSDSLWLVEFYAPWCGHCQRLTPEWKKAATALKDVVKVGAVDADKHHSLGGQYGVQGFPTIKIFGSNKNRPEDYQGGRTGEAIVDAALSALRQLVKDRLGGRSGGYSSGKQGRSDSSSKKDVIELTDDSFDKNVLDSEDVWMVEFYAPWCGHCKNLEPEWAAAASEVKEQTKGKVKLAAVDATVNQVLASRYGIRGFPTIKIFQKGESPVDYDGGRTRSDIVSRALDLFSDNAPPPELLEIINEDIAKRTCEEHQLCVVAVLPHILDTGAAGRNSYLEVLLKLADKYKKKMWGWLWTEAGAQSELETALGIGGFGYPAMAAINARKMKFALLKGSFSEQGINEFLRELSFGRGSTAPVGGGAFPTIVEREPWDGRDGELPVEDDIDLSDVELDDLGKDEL
PDI inh: inhibitors of human PDI, primary screen, biochemical, turbidity, single point, plate reader | Protein disulfide-isomerase (Homo sapiens), P07237 | inhibition, % at 10 µM | actives 0.052% (n = 350,000) | PDI insulin aggregation turbidity, A650, 90 min;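 active means mean inhibition across replicates of 30% or more, whatever share of single replicates reach that level; inconclusive means mean inhibition below 30% while every single replicate reaches 30%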
AI-2 QS modul: Vibrio harveyi AI-2 quorum sensing modulators, primary screen, JMH597 strain, luminescence/OD600 ratio | actives 0.4% (n = 300,000) | activity change, % at 7.5 µM | Vibrio harveyi JMH597 AI-2 luminescence/OD600 ratio, 9 h; hits give low values; strain lacks LuxN and CqsS sensors; 0 = neutral-control median | AID 2094, 2009; in the data active means activity change below about -75%, passing the limit was not always enough; inconclusive means no clear call, values can overlap the other calls;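 further: luminescence divided by OD600 gain over 9 h not by final OD600 alone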
JMH597 growth rt: Vibrio harveyi growth inhibition, confirmation, counter-screen for AI-2 quorum sensing project, JMH597 strain, OD600 absorbance; shares compounds with AI-2 QS modul; 9 h; lacks LuxN and CqsS sensors; growth inhibition, % at 7.5 µM; actives 1% (n = 750); AID 2726, 2010;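 active means every replicate shows growth inhibition above 50%; inconclusive means at least half, but not all, replicates pass that cutoff; inactive means fewer than half of replicates pass it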
BB721 const-QS lum: luminescence inhibition in constitutive-on V. harveyi, confirmation, counter-screen for LuxS inhibitor project, strain BB721, luminescence readout; shares compounds with AI-2 QS modul; Vibrio harveyi BB721 luminescence, 9 h; inhibition, % at 7.5 µM; actives 95% (n = 750);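 active means inhibition above about 80% in every replicate, not just on average, limit read from the data; inconclusive means at least half of replicates past the limit, but not all; inactive means fewer than half of replicates past the limit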
BB721 growth: growth inhibition of V. harveyi BB721, confirmation, cytotoxicity control for AI-2 quorum sensing inhibitors, strain BB721, absorbance OD600. shares compounds with AI-2 QS modul. Vibrio harveyi BB721 growth, 9 h. growth inhibition, % at 7.5 µM. actives 3% (n = 750). AID 2728, 2010;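 active means every replicate shows growth inhibition above 50%; inconclusive means at least half but not all replicates above 50% inhibition; inactive means under half of replicates above 50% inhibition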
JMH597 AI-2 mod: Vibrio harveyi AI-2 signaling luminescence modulation – JMH597 strain, confirmation; shares compounds with AI-2 QS modul; Vibrio harveyi JMH597 AI-2 quorum sensing luminescence, 9 h; luxN and CqsS knockout, AI-2 only; inhibition, % at 7.5 µM; actives 97% (n = 750); AID 2736, 2010;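 active means every replicate shows more than 75% inhibition of signal versus neutral control wells; inconclusive means half to three quarters of replicates exceed 75% inhibition; inactive means fewer than half of replicates exceed 75% inhibition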
* marks the source's active call; other numbers are inactive results; u = inconclusive; x = not tested or not shown. Most compounds without a hit are left out; they make up all but 0.64% or so of the library.

SMILES | Vif inh | PvdQ inh | ERp5 inh | PDI inh | AI-2 QS modul | JMH597 growth rt | BB721 const-QS lum | BB721 growth | JMH597 AI-2 mod
C[C@H]1CN([C@@H](C)CO)C(=O)Cc2cc(NC(=O)Nc3ccc4c(c3)OCO4)ccc2O[C@@H]1CN(C)S(C)(=O)=O | x | x | -3 | x | x | x | x | x | x
CC(=O)Nc1nc2cc3c(cc2s1)OCCO3 | 6 | 7 | 6 | x | 20 | x | x | x | x
CC1CC(C)CN(c2ccc(-n3cnnn3)cc2[N+](=O)[O-])C1 (stereo not given) | 0 | -15 | x | -1 | 1 | x | x | x | x
COc1ccc2c3c(n(C)c2c1)[C@@H](CO)N(C(=O)C1CCCCC1)CC31CCN(C(=O)CN(C)C)CC1 | x | x | -2 | x | x | x | x | x | x
Cc1ccc(O)c(CNc2cnc3ccccc3c2)c1 | -2 | 1 | 3 | 1 | -97* | -25 | 99* | -22 | 99*
O=C(COc1ccccc1F)Nc1ccc(S(=O)(=O)NCc2ccco2)cc1 | 8 | -22 | x | 0 | -92* | 29 | 99* | -12 | 99*
C[C@@H]1CN([C@@H](C)CO)C(=O)c2cc(NS(=O)(=O)c3ccc(Cl)cc3)ccc2O[C@@H](C)CCCCO[C@@H]1CN(C)C(=O)c1ccccc1 | x | x | -3 | x | x | x | x | x | x
C[C@@H]1CN([C@@H](C)CO)C(=O)c2cc(NC(=O)CCCN(C)C)ccc2O[C@H]1CN(C)C(=O)NC1CCCCC1 | x | x | 2 | x | x | x | x | x | x
C[C@@H]1CCCCO[C@H](CN(C)S(=O)(=O)c2cccs2)[C@H](C)CN([C@H](C)CO)C(=O)c2cc(NC(=O)Nc3ccc(F)cc3)ccc2O1 | x | x | 1 | x | x | x | x | x | x
COc1ccc(C[C@@H]2CN3C(=NC[C@@H]3Cc3ccc(O)cc3)N2C[C@H](C)NC(=O)CCC2CCCCC2)cc1 | 2 | -2 | x | 40* | 37 | x | x | x | x
N#Cc1cccc(NC(=O)CN2C(=O)NC(Cc3ccccc3)C2=O)c1 (stereo not given) | 1 | -6 | 3 | 0 | -84* | 0 | 89* | 4 | 93*
COc1cccc(CNC(=O)Nc2cccs2)c1 | -5 | 0 | x | 9 | 16 | x | x | x | x
O=C1NN=C(c2ccc(Br)cc2)CC1c1ccc(Cl)cc1 (stereo not given) | -29 | 25 | 2 | 7 | -84* | 4 | 98* | 12 | 97*
C[C@@H]1CCCCO[C@H](CN(C)S(=O)(=O)c2cccs2)[C@@H](C)CN([C@@H](C)CO)C(=O)c2cc(NC(=O)CCCN(C)C)ccc2O1 | x | x | 4 | x | x | x | x | x | x
COc1ccccc1-c1cn(CC[C@@H]2CC[C@H](NC(=O)C3CC3)[C@H](CO)O2)nn1 | x | x | 1 | x | x | x | x | x | x
Cn1c(=O)oc2cc(S(=O)(=O)Nc3ccc(Cl)cc3)ccc21 | -1 | -5 | -1 | 3 | 36 | x | x | x | x
C[C@H]1CCCCO[C@@H](CN(C)S(=O)(=O)c2cn(C)cn2)[C@@H](C)CN([C@@H](C)CO)C(=O)c2cc(NC(=O)CCC(F)(F)F)ccc2O1 | x | x | 1 | x | x | x | x | x | x
CC(C)CC#Cc1cnc2c(c1)C(=O)N([C@@H](C)CO)C[C@@H](C)[C@H](CN(C)C(=O)Nc1ccccc1F)O2 | x | x | 1 | x | x | x | x | x | x
CC=Cc1ccc2n(c1=O)C[C@@H]1[C@@H](CO)[C@H](C(=O)NCC)[C@H]2N1C(=O)Nc1cc(F)ccc1F (mixture of isomers) | x | x | -2 | x | x | x | x | x | x
c1ccc(OCc2nc(-c3cccs3)no2)cc1 | 11 | -5 | x | -2 | -84* | 24 | 96* | 11 | 97*
Cc1ccc(C)c(S(=O)(=O)NC2CCSC2=O)c1 (stereo not given) | 7 | 79* | 7 | 2 | x | x | x | x | x
COc1ccccc1/C=C\C=N\n1c(C2CCCCC2)n[nH]c1=S | -14 | -10 | x | 3 | u | 24 | 94* | 24 | 97*
C[C@@H]1CCCCO[C@H](CN(C)C(=O)C2CCCCC2)[C@@H](C)CN([C@H](C)CO)C(=O)c2cc(NC(=O)CCCCCC(=O)Nc3ccccc3N)ccc2O1 | x | x | -2 | x | x | x | x | x | x
O=C(COC(=O)c1ccc(Cl)s1)c1cc2ccccc2o1 | u | -12 | x | 14 | -95* | 21 | 99* | 29 | 99*
CC(C)NC(=O)N(C)C[C@@H]1Oc2ncc(C#CC3(O)CCCC3)cc2C(=O)N([C@@H](C)CO)C[C@@H]1C | x | x | -5 | x | x | x | x | x | x
SMILES | Vif inh | PvdQ inh | ERp5 inh | PDI inh | AI-2 QS modul | JMH597 growth rt | BB721 const-QS lum | BB721 growth | JMH597 AI-2 mod
O=C(C[C@@H]1CC[C@@H]2[C@H](COC[C@H](O)CN2C(=O)c2ccccc2)O1)Nc1ccc(-c2ccccc2)cc1 | x | x | -3 | x | x | x | x | x | x
Cc1ccc(OCCC(=O)Nc2ccc(F)c(F)c2)cc1 | -4 | -8 | 2 | 3 | -86* | 15 | 94* | 11 | 94*
Cc1ccccc1Nc1nc(N)nc(COc2ccc(C#N)cc2)n1 | -10 | 1 | 2 | 18 | -83* | 10 | 93* | 22 | 96*
COc1ccc(S(=O)(=O)Nc2cccc3c2O[C@H](CN(C)C(=O)NC2CCCCC2)[C@H](C)CN([C@@H](C)CO)C3=O)cc1 | x | x | -2 | x | x | x | x | x | x
N#Cc1nc(-c2ccccc2)oc1NCc1ccco1 | x | -18 | 7 | 0 | u | 6 | 90* | 3 | 93*
O=C1SCCC1NS(=O)(=O)c1ccc([N+](=O)[O-])cc1 (stereo not given) | 4 | -3 | 0 | -15 | 7 | x | x | x | x
CN(C)S(=O)(=O)c1ccc(NC(=O)COc2ncnc3sccc23)cc1 | 1 | 2 | 7 | -5 | -97* | -2 | 100* | 5 | 100*
Cn1c(=O)c2c(nc(NCC3CCCC(CN)C3)n2Cc2ccc(Cl)cc2Cl)n(C)c1=O (stereo not given) | 51* | 11 | 3 | -8 | 12 | x | x | x | x
c1ccc(-c2noc(CSc3nc4ccccc4o3)n2)cc1 | -2 | -13 | x | -4 | u | -3 | 87* | -34 | 94*
Cc1noc(C)c1S(=O)(=O)Nc1ccc2c(c1)CC(=O)N([C@H](C)CO)C[C@@H](C)[C@H](CN(C)C(=O)Nc1ccc(F)cc1)O2 | x | x | -17 | x | x | x | x | x | x
Cc1cc(C)cc(NC(=O)COC(=O)c2n[nH]c3ccccc23)c1 | -7 | -18 | 3 | 10 | -89* | -8 | 96* | -23 | 96*
Cc1nnc(NC(=O)Cn2nc(C)c3ccccc3c2=O)s1 | 70* | 10 | -6 | -2 | -90* | -8 | 98* | -15 | 99*
O=C(NNc1nc2cc3c(cc2s1)OCCO3)c1ccccc1 | -8 | -7 | 17 | -3 | -93* | -6 | 98* | 18 | 98*
